High-throughput results deposited in PubChem by National Center for Advancing Translational Sciences (NCATS).
Vaccinia Venus: inhibitors of vaccinia virus (Venus reporter); 330,000 compounds, 0.46% hits; Potency, µM (highest dose often 36.5 µM), hits mostly inhibitors; AID 720580; Vaccinia virus Venus reporter expression, fluorescence; calls by dose curve; tested in A549 cells; also: nearly all actives have a fitted effect of over 30% in size
VACV mCherry inh: inhibitors of vaccinia virus infection (mCherry reporter signal); Vaccinia virus mCherry reporter infection, fluorescence; Potency, µM (doses to about 36.5 µM), hits mostly inhibitors; 310,000 compounds, 0.63% hits; AID 720579; calls by dose curve; tested in A549 cells; also: nearly all actives have a fitted effect of over 35% in size
HCMV inh: human cytomegalovirus inhibition; HFF cells, HCMV-luciferase reporter, 72 h; active compounds read low; activity change, negative = inhibition, % at 57.5 µM; 410,000 compounds, 4.5% hits; in the data active = activity change below about -60%; inconclusive = no clear call, values can overlap the other calls; inactive = above about -39%
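Screen run at 2 compound doses on HFFs infected with reporter HCMV, MOI 1 PFU/cell. Luciferase activity from cell lysates at 72 h post infection gave inhibition relative to buffer-only and Salinomycin wells.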
HCV inhibitor: inhibitors of hepatitis C virus infection; AID 651820; Potency, µM (series often up to 41.8 µM), hits mostly inhibitors; 340,000 compounds, 3.4% hits; Huh7.5.1 HCVcc-Cre infection, luciferase reporter, 44 h; active = well fitted inhibition curve with a large enough effect; inconclusive = small, poorly fitted or top-dose-only effect, or another doubt; inactive = no such curve, though single readings can be large or run the other way
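Infectious HCVcc-Cre (~0.5 moi) was added to cells just after compound, with cells seeded 4 h earlier at 1,000 per well. Luciferase activity after 44 h culture reported infection; substrate was incubated 15 min at room temperature before reading.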
FMDV antiviral: antivirals against foot and mouth disease virus | FMDV antiviral cell-based qHTS | Potency, µM (top dose mostly 57.9 µM), most hits filed as inhibitors | 410,000 compounds, 1.2% hits | AID 1159524; calls by dose curve; tested in HEK293T cells; also: read-out not given here; nearly all actives have a fitted effect of over 45% in size
Each line names hits and unclear results; the compound was inactive in the other large screens; ! = a repeat was not active. Sampled rows, rich in hits. Any-hit rate of the full collection: about 7.3%.

Cc1nc(N2CCN(S(=O)(=O)c3ccc(F)cc3)CC2)c2c(-c3cccs3)csc2n1	HCMV inh -66, HCV inhibitor inconclusive, FMDV antiviral inconclusive
O=C1OCC2=C1C(c1ccc3c(c1)OCO3)c1cc3c(cc1O2)OCO3 (centres undefined)	HCV inhibitor inconclusive
COc1ccc(C(C(=O)NC2CCCC2)N(C(=O)c2ccco2)c2cc3c(cc2C(C)=O)OCO3)cc1OC (centres undefined)	none
CCOc1ccccc1C1C(C(=O)Nc2ccccc2)=C(C)Nc2nc(SCC(=O)c3ccc(C)cc3)nn21 (centres undefined)	HCMV inh -71.7 (no result: HCV inhibitor)
Cc1cc(C(=O)COc2ccccc2C(N)=O)c(C)n1CC1CCCO1 (centres undefined)	HCMV inh -62.0, HCV inhibitor 1.78µM, FMDV antiviral 28.2µM
CCc1nnc(N/N=C/c2cc(C)c(C)cc2C)n1N	Vaccinia Venus 13µM, VACV mCherry inh 10µM
CC1(C)N=C(N)N=C(N)N1c1ccc(OCCCOc2ccccc2)c(Cl)c1	Vaccinia Venus inconclusive, VACV mCherry inh inconclusive, HCMV inh -100, HCV inhibitor inconclusive, FMDV antiviral inconclusive
COc1ccc(CNC(=O)c2nc(SCc3ccc(C)cc3)ncc2Cl)cc1	HCMV inh -70 (no result: HCV inhibitor)
Cc1ccc(C)c(N2CCN(S(=O)(=O)c3ccc(-c4cc(C(F)(F)F)on4)s3)CC2)c1	none (no result: HCV inhibitor)
O=C(NCc1ccc2c(c1)OCO2)C(=O)NCC1OCCN1S(=O)(=O)c1ccc(Br)cc1 (centres undefined)	HCV inhibitor 10µM
CCCn1c2ccccc2c2nnc(SCC(=O)Nc3cccc(C(C)=O)c3)nc21	Vaccinia Venus inconclusive, VACV mCherry inh inconclusive, FMDV antiviral inconclusive (no result: HCV inhibitor)
COc1ccc(NC(=O)Nc2cccc(C(F)(F)F)c2)cn1	Vaccinia Venus inconclusive, VACV mCherry inh inconclusive, HCMV inh -63, HCV inhibitor inconclusive
CCN(Cc1cccc(S(=O)(=O)O)c1)c1ccc(C(=C2C=CC(=[N+](CC)Cc3cccc(S(=O)(=O)O)c3)C=C2)c2ccccc2S(=O)(=O)[O-])cc1	VACV mCherry inh inconclusive (no result: HCMV inh, HCV inhibitor, FMDV antiviral)
CCN1/C(=C\C(C)=O)Sc2ccc(OC)cc21	none (no result: HCMV inh)
CN(C)c1ccc(C=O)cc1	none (no result: HCMV inh, HCV inhibitor, FMDV antiviral)
CCOc1cc(CNCc2cc(OC)cc(OC)c2)ccc1OC	HCV inhibitor 0.56µM, FMDV antiviral inconclusive
Cc1sc2ncnc(N3CCC(C(=O)N(C)CC(=O)Nc4ccccc4Cl)CC3)c2c1C	HCMV inh -79, FMDV antiviral 22µM (no result: HCV inhibitor)
CCn1c(=O)cc(OCC(=O)NCCCN2CCCC2=O)c2ccccc21	none
CCC(O)C1CCN(Cc2cn(Cc3ccccc3)nc2-c2cc3ccccc3o2)CC1 (centres undefined)	HCMV inh -61, HCV inhibitor inconclusive
Cc1ccc(S(=O)(=O)Nc2ccc(-c3csc(-c4ccccc4)n3)cc2)cc1	VACV mCherry inh inconclusive, HCV inhibitor 10µM
CC(C)Oc1ccc(CN2CCc3nc(Nc4ccc5c(c4)OCCO5)ncc3C2)cc1	HCMV inh inconclusive (no result: HCV inhibitor)
O=C(Cn1c(-c2ccccc2)c[n+]2ccsc12)c1ccccc1	HCMV inh -62
Cc1ccc(/C=C/C(=O)c2c(C)nc3ccccn23)cc1	HCMV inh -88 (no result: Vaccinia Venus, VACV mCherry inh)
C=CC[C@@H](CC(=O)N(CCO)Cc1ccccc1)C(=O)N[C@H](COC(=O)[C@@H](CC=C)CC(=O)OC(C)(C)C)Cc1ccccc1	HCV inhibitor inconclusive, FMDV antiviral inconclusive
CCCCn1c(SCC(=O)Nc2cccc(OC)c2)nc2ccc(N3CCOCC3)cc2c1=O	HCV inhibitor 8.9µM! (no result: Vaccinia Venus, VACV mCherry inh)
Cc1nn(CCCC(=O)Nc2ccccc2C(F)(F)F)c(=O)c2c1sc1ccccc12	none (no result: HCV inhibitor)
CCOc1c(Br)cc(C(=O)N2CCCN(C)CC2)cc1OC	none (no result: Vaccinia Venus, VACV mCherry inh)
COCCn1c(C)cc(C(=O)CSc2nc(C)nc3sc4c(c23)CCC4)c1C	HCMV inh -80, HCV inhibitor 10µM (no result: Vaccinia Venus, VACV mCherry inh)
COC1CC(C)C(OC)c2cc(O)cc(c2O)NC(=O)C(C)=CC=CC(C)C(OC(N)=O)C(C)=CC(C)C1OC (centres undefined)	Vaccinia Venus inconclusive, VACV mCherry inh inconclusive, HCMV inh -99.2, HCV inhibitor inconclusive, FMDV antiviral 126µM
O=C(CN1C(=O)COc2ccc(S(=O)(=O)N3CCOCC3)cc21)N1CCN(c2cccc(C(F)(F)F)c2)CC1	none (no result: HCV inhibitor)
O=c1c2c3c(sc2nnn1Cc1ccc(F)cc1)CCCC3	none (no result: HCV inhibitor)
COc1ccc2[nH]c(CCc3nc4c(OC)c(OC)ccc4[nH]3)nc2c1OC	none (no result: HCMV inh, HCV inhibitor, FMDV antiviral)
C#CCOCCOCCOCCNc1nc(N2CCN(C(=O)CCCCCCCCCCNC(=O)[C@H]([C@@H](C)CC)n3cc(CCCCN=C(N)N)nn3)CC2)nc(N2CCN(C(=O)CCCCCCCCCCNC(=O)[C@H](CO)n3cc(CCCCCN)nn3)CC2)n1	Vaccinia Venus 7.1µM, VACV mCherry inh inconclusive, HCV inhibitor inconclusive, FMDV antiviral inconclusive (no result: HCMV inh)
CC(=O)Oc1ccc(-c2nc3cc(Cl)ccc3c(=O)o2)cc1	HCMV inh -78.4
COC(=O)CCn1c(C)cc(C(=O)COc2ccccc2C(N)=O)c1C	HCV inhibitor inconclusive, FMDV antiviral 15.8µM
Cc1ccc(OCCN2CCN(c3ncnc4sc(C)c(C)c34)CC2)cc1	HCMV inh -98.8, HCV inhibitor 2.51µM, FMDV antiviral inconclusive (no result: Vaccinia Venus, VACV mCherry inh)
Cc1oc(-c2ccccc2)nc1Cn1c(=O)cc(-c2ccccc2)c2c(C)nn(C)c21	none (no result: HCV inhibitor)
CCCCN1C(=O)C(CC(=O)NCCN2CCOCC2)CC(C(=O)N(CC)CC)=C1C (centres undefined)	none (no result: HCV inhibitor)
c1nc(N2CCOCC2)c2c3c(sc2n1)CCCC3	HCMV inh -65, HCV inhibitor inconclusive, FMDV antiviral inconclusive (no result: Vaccinia Venus, VACV mCherry inh)
